Columns and labels:
Assay type in all cases: functional
Plasmodium falciparum [1] = assay: GSK_TCMDC: Inhibition of Plasmodium falciparum 3D7 in whole red blood cells, using parasite LDH activity as an index of growth. Test compounds present at 2uM
Plasmodium falciparum [2] = assay: GSK_TCMDC: Inhibition of Plasmodium falciparum Dd2 in whole red blood cells, using parasite LDH activity as an index of growth. Test compounds present at 2uM
HepG2 = assay: GSK_TCMDC: Percent inhibition of human HepG2 cell line. Test compounds present at 10uM.

Row | SMILES | Inhibition (Plasmodium falciparum [1]) | Inhibition (Plasmodium falciparum [2]) | Inhibition (HepG2)
1 | CC1CCCN(C(=O)C(C)Nc2cc(Cl)ccc2N2CCOCC2)C1 (stereo not drawn) | 100% | 96% | 0%
2 | Cc1ccccc1OCC(O)CN1CCC(C2CCN(CC(O)COc3ccccc3C)CC2)CC1 (stereo not drawn) | 100% | 51% | 12%
3 | Cc1nnc(-c2cccc(Nc3ccnc4cc(-c5nccs5)ccc34)c2)o1.Cl | 95% | 89% | 38%
4 | Cl.Cn1ccnc1S(=O)(=O)CCNCc1ccc(-c2ccc3ncnc(Nc4ccc(OCc5cccc(F)c5)c(Cl)c4)c3c2)o1 | 100% | 94% | 0%
5 | CO/C(=C\C=C\c1cc2cc(Cl)c(Cl)cc2[nH]1)C(=O)Nc1ccc(NCCN(C)C)nc1.Cl | 93% | 56% | 27%
6 | Cc1cc(NC(=O)CCCN2CCN(c3cccc(Cl)c3Cl)CC2)ccc1N1CCN(C(C)C)CC1.Cl | 100% | 53% | 86%
7 | Cc1cnc(C[S+]([O-])c2nc3cc(C(F)(F)F)ccc3[nH]2)cc1OCc1ccccc1 (stereo not drawn) | 93% | 76% | 0%
8 | CC(C)(C)c1ccc(NC(=O)Nc2ccc(Cn3ncc(N4CCCNCC4)c(Cl)c3=O)cc2)cc1.O=C(O)C(F)(F)F | 95% | 33% | 0%
9 | O=C(CSc1nccn1C1CCCCC1)Nc1cc(C(F)(F)F)ccc1Cl | 96% | 95% | 2%
10 | CC(=O)Nc1ncc(C(=O)Nc2cccc(-c3ccc(-c4nc5cc(C(F)(F)F)ccc5[nH]4)s3)c2)s1 | 100% | 99% | 90%
11 | COc1ccc(CCNCC(O)c2cccc(Br)c2)c(Cl)c1OC.Cl (stereo not drawn) | 87% | 70% | 18%
12 | COc1ccc(Cl)cc1C(=O)Nc1ccc(-c2nc3ccccc3[nH]2)cc1 | 92% | 39% | 42%
13 | COc1ccc(CNCc2cccc(-c3cccc(-c4nc5cc(C(F)(F)F)ccc5[nH]4)c3)c2)cc1.O=C(O)C(F)(F)F | 100% | 91% | 40%
14 | CCOc1ccc(C=CC(=O)Nc2ccc3nc(N4CCOCC4)cc(C)c3c2)cc1OC | 92% | 23% | 14%
15 | COc1ccc(C2=CCN(c3ccc(Cl)c(Cl)c3)C2=O)cc1OCCN1CCCCC1.Cl | 97% | 99% | 19%
16 | Nc1ncc(-c2cn[nH]c2)cc1-c1nc2cc(Cl)cnc2[nH]1 | 100% | 70% | 40%

Row | SMILES | Inhibition (Plasmodium falciparum [1]) | Inhibition (Plasmodium falciparum [2]) | Inhibition (HepG2)
17 | CC(C)(CN)c1nc(-c2ccc(Cl)c(O)c2)c(-c2ccnc(N)n2)[nH]1 | 95% | 95% | 34%
18 | Br.CC1(C)N=C(N)N=C(N)N1OCC1COc2ccccc2O1 (stereo not drawn) | 96% | 66% | 56%
19 | CCCCCCCNCc1c(O)ccc2c(CNCCCCCCC)c(O)ccc12.Cl | 100% | 99% | 29%
20 | CCN(CC)/C(=N/C(=N)Nc1ccc(Cl)cc1)NCCCCCCCCN/C(=N\C(=N)Nc1ccc(Cl)cc1)N(CC)CC | 99% | 94% | 10%
21 | CC(C)(CNCc1ccc(C(F)(F)F)cc1)c1nc(-c2ccnc(N)n2)c(-c2ccc(Cl)c(O)c2)[nH]1.Cl | 100% | 37% | 32%
22 | COc1cccc(-c2ccc(C(=O)NC3CCN(Cc4ccc(N(C)C)cc4)CC3)s2)c1.O=C(O)C(F)(F)F | 81% | 20% | 8%
23 | N#Cc1cccc(NC(=O)NC2CCN(CCCCCNC(=O)/C=C/c3ccc(Cl)c(Cl)c3)CC2)c1 | 100% | 7% | 31%
24 | O=C(O)C(F)(F)F.c1ccc(-c2ccc(CNCc3ccc(-c4cccc(-c5nc6ccccc6[nH]5)c4)cc3)s2)nc1 | 98% | 80% | 48%
25 | O=C(Nc1ccc(N2CCNCC2)cc1)c1ccn2ncc(-c3cccc(Cl)c3)c2n1 | 96% | 53% | 79%
26 | COc1c(F)ccc2ncc(Cl)c(CCN3CCC(NCc4ccc5c(n4)NC(=O)CS5)CC3)c12.Cl | 98% | 29% | 30%
27 | COc1ccc2c(=NN=Cc3ccncc3)cc(C)[nH]c2c1 | 99% | 95% | 0%
28 | Br.Oc1ccc(CCNCCCCCCNCCc2ccc(-c3ccccc3)cc2)cc1O | 100% | 8% | 72%
29 | Cn1nccc1C(=O)NCCNCc1cccc(-c2ccc(-c3nc4ccccc4[nH]3)cc2)c1.O=C(O)C(F)(F)F | 100% | 98% | 19%
30 | COc1ccccc1C(C)NCC(=O)Nc1cccc(C(=O)Nc2cccc(C(F)(F)F)c2)c1 (stereo not drawn) | 91% | 39% | 34%
31 | Cn1c(Nc2nnc(C3CC3)s2)nc2cc(Nc3ccnc(Nc4cccc(CS(C)(=O)=O)c4)n3)ccc21 | 97% | 83% | 0%

From ChEMBL document CHEMBL1157539, “Thousands of chemical starting points for antimalarial lead identification” (Nature, 2010)
